Only some compounds are listed: those with a hit (about 3.1% of all), similar ones and a draw of the others.
dFosB act: mouse delta FosB homodimer activation | P13346 | purified delta FosB, TAMRA-CDK5 oligo fluorescence polarization; percent of positive-control signal above neutral wells | activation, % at 25 µM | 340,000 tested, 0.99% active;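 active = mean activation above about 17%, with every replicate also reaching it, limit read from the data, passing the limit was not always enough; inconclusive = only one of the two conditions met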
AF4-AF9 inh: inhibitors of human MLL-AF4/AF9 interaction; AlphaScreen, biotin-AF4 peptide binding to FLAG-AF9; 350,000 tested, 0.47% active; inhibition, % at 10 µM; AID 651704; P42568;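 active = every replicate reaching a set inhibition limit, whatever the replicate mean, cut at about 25% in these data; inconclusive = mean inhibition reaches that limit but some replicates miss it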
Target sequence (P42568 whole entry, looked up): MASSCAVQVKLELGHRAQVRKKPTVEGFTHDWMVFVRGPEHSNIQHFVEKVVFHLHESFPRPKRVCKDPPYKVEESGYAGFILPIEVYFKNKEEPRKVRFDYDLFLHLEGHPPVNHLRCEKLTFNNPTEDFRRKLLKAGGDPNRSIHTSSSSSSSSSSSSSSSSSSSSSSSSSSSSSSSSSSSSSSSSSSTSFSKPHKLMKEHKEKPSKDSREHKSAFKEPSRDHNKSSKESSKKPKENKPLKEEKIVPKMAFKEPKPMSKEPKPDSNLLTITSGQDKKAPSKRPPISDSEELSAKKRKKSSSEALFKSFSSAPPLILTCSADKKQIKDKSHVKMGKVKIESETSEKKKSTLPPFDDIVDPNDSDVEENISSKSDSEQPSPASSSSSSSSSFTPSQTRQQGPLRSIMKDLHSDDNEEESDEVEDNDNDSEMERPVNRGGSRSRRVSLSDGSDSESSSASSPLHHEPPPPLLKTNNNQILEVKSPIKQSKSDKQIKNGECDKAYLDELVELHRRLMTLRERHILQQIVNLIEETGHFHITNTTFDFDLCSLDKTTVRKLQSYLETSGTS
RAD54 inh: inhibitors of human RAD54 branch migration | Q92698 | RAD54 Holliday junction branch migration, FAM/BHQ fluorescence | inhibition, % at 10.4 µM | 360,000 tested, 0.14% active | AID 602329;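 active = mean normalized replicate activity at least 40 and at least half of replicates scoring 40 or more; inconclusive = only one of the two criteria met; inactive = mean below 40 and under half of replicates reaching 40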;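 note: inhibitors cause a drop in the FAM fluorescence signal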
INS-1E GSIS act: primary screen for activators of insulin secretion dependent on glucose, INS-1E cells, GLuc reporter luminescence; activation, % at 16.6 µM; INS-1E GLuc reporter insulin secretion, 2-3 h; AID 743287; 370,000 tested, 0.61% active;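 active = lowest replicate activation of at least 40%, so every replicate reaches that level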
DENV2 CPE: protects cells from dengue virus 2 cytopathic effect. DENV2-infected cells, cytopathic effect rescue, plate reader. CPE inhibition, % at 9.99 µM. 350,000 tested, 1.7% active. AID 651640; in the data active = CPE inhibition above about 20%, passing the limit was not always enough; inconclusive = no clear call, values can overlap the other calls; tested in BHK-21 cells
RAD52 anneal inh: inhibitors of human RAD52 DNA annealing | recombinant RAD52 DNA annealing, FRET fluorescence | 360,000 tested, 0.46% active | inhibition, % at 18.7 µM;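 active = every replicate showing at least 50% inhibition; inconclusive = mean inhibition at least 50% but not in every replicate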
A number is an active result; i = inactive; ? = inconclusive; nt = not tested or not shown; ! = not active in a repeat.

SMILES	dFosB act	AF4-AF9 inh	RAD54 inh	INS-1E GSIS act	DENV2 CPE	RAD52 anneal inh
N=C1/C(=C\c2ccc(-c3cccc(Cl)c3)o2)C(=O)N=C2SC=C(c3ccccc3)N12	i	i	nt	nt	67.0	i
C[C@H]1CN([C@@H](C)CO)C(=O)c2cc(C#CCN(C)C)cnc2O[C@@H]1CN(C)C(=O)NC1CCCC1	nt	i	i	i	i	i
Cc1cc(N2CCOCC2)nc2ccc(NC(=S)N3CCCCC3C)cc12 (stereo not drawn)	i	i	i	i	i	i
COc1ccc(NC(=O)c2ccccc2)c([N+](=O)[O-])c1	i	i	nt	i	i	i
C[C@H]1CN([C@@H](C)CO)C(=O)Cc2cc(NC(=O)Nc3ccc4c(c3)OCO4)ccc2O[C@@H]1CN(C)S(=O)(=O)c1ccccc1	nt	i	nt	i	i	i
O=C(C1CC1)N1CC[C@@H]2[C@H]1c1cc(C#Cc3ccccc3F)ccc1N[C@@H]2CO	nt	nt	i	i	29	nt
O=C(c1cccc(S(=O)(=O)NCc2ccccc2)c1)N1CCN(c2ccc(F)cc2)CC1	i	25.7	i	i	i	i
O=C(C[C@@H]1CC[C@H](NC(=O)Nc2ccc3c(c2)OCO3)[C@@H](CO)O1)NCc1ccc2c(c1)OCO2	nt	i	i	i	24	i
CCCc1cc2c(O)ccc(O)c2c(=O)o1	nt	nt	nt	i	i	i
O=C(Cn1cc([N+](=O)[O-])cn1)NC1CCCCCC1	i	i	i	i	i	i
Cc1cc(C)c2c(=O)n(CC(=O)N3CCC(N4CCCCC4)CC3)sc2n1	i	i	i	nt	i	i
CSc1ccc(-c2cc3c(c4c2ccn4C)C2CCC3C2)cc1 (stereo not drawn)	nt	i	i	i	i	i
Nc1ccc(N2CCN(c3ccc(Cl)c(Cl)c3)CC2)cc1	i	27	nt	nt	i	i
CCn1cc(C(=O)O)c(=O)c2cc(F)c(N3CCN(C(=S)NC(=O)c4cccc(C)c4)CC3)cc21	i	i	nt	44	i	i
Cc1cccc(NC(=O)C2CCCN(S(=O)(=O)c3ccc4[nH]c(=O)ccc4c3)C2)c1 (stereo not drawn)	45	i	i	i	i	i
O=C(C[C@H]1C=C[C@@H](NC(=O)Nc2ccc3c(c2)OCO3)[C@H](CO)O1)NCCCN1CCOCC1	nt	i	i	i	i	i
CNC[C@@H]1OCCCC[C@@H](C)Oc2ccc(NS(=O)(=O)c3ccccc3)cc2C(=O)N([C@@H](C)CO)C[C@@H]1C	nt	i	i	i	i	i
CCc1ccc(NS(=O)(=O)c2ccc3c(c2)oc(=O)n3C)cc1	i	35	i	i	i	i
CCN=C1S/C(=C\c2sccc2C)C(=O)N1CC	i	i	nt	63	i	i
Cc1ccc(S(=O)(=O)Nc2ccc3c(c2)C(=O)N([C@@H](C)CO)C[C@H](C)[C@@H](CN(C)C)OCCCC[C@H](C)O3)cc1	nt	i	i	i	i	i
COC1=C(Nc2ccc(O)cc2)C(=O)c2ccccc2C1=O	i	50	nt	i	nt	i
COc1ccc2c3c(n(C)c2c1)[C@@H](CO)N(C(=O)C1CC1)CC31CCN(C(=O)CN(C)C)CC1	nt	i	nt	i	23	i
O=C(CCNC(=O)OCC1c2ccccc2-c2ccccc21)NOCc1ccccc1	i	i	i	i	28.5	i
Cc1ccc(-c2ccc([C@H]3[C@@H](CO)N4CCCCN(S(=O)(=O)c5cccc(C)c5)C[C@H]34)cc2)cc1	nt	i	i	nt	i	70
CCCCN1/C(=C/c2ccc3ccccc3[n+]2CC)Sc2ccccc21	27	nt	nt	nt	nt	nt
SMILES	dFosB act	AF4-AF9 inh	RAD54 inh	INS-1E GSIS act	DENV2 CPE	RAD52 anneal inh
CN(CC(=O)Nc1cccc(F)c1)C(=O)c1ccccc1CCc1ccccc1	i	i	i	i	69	i
Cn1c(N)c(C(=O)Nc2ccc3ccccc3c2)sc1=S	i	nt	i	85.9	nt	nt
O=C(Nc1cc(F)ccc1F)N1C[C@@H]2[C@H](c3ccccc31)[C@@H](CO)N2Cc1cccnc1	nt	i	i	i	i	i
C[C@H]1CN([C@@H](C)CO)C(=O)Cc2cc(NC(=O)c3ccncc3)ccc2O[C@@H]1CN(C)S(C)(=O)=O	nt	nt	nt	i	nt	nt
Cc1cc(C)nc(NC(=O)c2ccc([N+](=O)[O-])o2)n1	i	i	nt	i	93	i
Cc1cccc(C(=O)NNC(=O)c2ccc(-c3ccccc3)cc2)c1	i	nt	i	99.3	nt	nt
C[C@H]1CN([C@@H](C)CO)C(=O)c2cc(N(C)C)ccc2O[C@@H]1CN(C)Cc1ccc(C(F)(F)F)cc1	nt	i	i	i	i	i
O=C(Nc1nc2ccccc2s1)c1ccc([N+](=O)[O-])o1	i	i	nt	i	i	i
COc1ccc(CN(C)C[C@@H]2Oc3ccc(NC(=O)Nc4ccc5c(c4)OCO5)cc3CC(=O)N([C@@H](C)CO)C[C@H]2C)cc1	nt	27.3	i	i	i	i
Cc1ccc(/C=C/c2ccc3cccc(O)c3n2)s1	i	42	i	i	i	i
COc1ccc(CN2CC3(C2)CN(Cc2ccc4c(c2)OCO4)[C@@H](CO)c2[nH]c4cc(OC)ccc4c23)cc1	nt	50	nt	i	i	nt
Brc1cccc(/C=N/Nc2nn[nH]n2)c1	i	i	nt	i	i	i
COc1ccc(CN(C)C[C@@H]2Oc3ccc(NC(=O)Nc4ccc5c(c4)OCO5)cc3C(=O)N([C@@H](C)CO)C[C@H]2C)cc1	nt	i	61.3	i	i	i
Cc1ccc(S(=O)(=O)N(C)C[C@H]2Oc3cc(C#Cc4ccncc4)ccc3S(=O)(=O)N([C@@H](C)CO)C[C@H]2C)cc1	nt	i	i	nt	64.1	i
CN1c2ccc(Br)cc2[C@H]2[C@H](CCN2C(=O)Cc2cccnc2)[C@@H]1CO	nt	i	i	i	i	i
O=C(COc1ncnc2sccc12)NC1CCS(=O)(=O)C1 (stereo not drawn)	i	i	i	nt	28.0	i
CC1c2ccccc2N(S(=O)(=O)c2ccccc2)C1C (stereo not drawn)	i	i	i	i	i	i
C[C@@H]1CN([C@H](C)CO)C(=O)CCCn2nncc2CO[C@H]1CN(C)C(=O)Nc1ccnc(N2CCOCC2)c1	nt	i	i	45!	i	i
CO[C@@H]1CN(C)C(=O)c2ccc(NC(=O)C3CCCC3)cc2OC[C@@H](C)N(C(=O)Nc2ccc(C(F)(F)F)cc2)C[C@H]1C	nt	i	i	i	i	i
O=C(C1CCCC1)N1CC2(C1)[C@H](c1ccccc1)[C@@H](CO)N2C(=O)NC1CCCC1	nt	i	nt	i	i	i
COc1cc(/C=C/c2ccc(O)cc2)cc(OC)c1	i	i	i	i	?	i

From PubChem
